hcDAF-12 act: activates DAF-12 receptor from parasite H. contortus; HEK293 hcDAF-12 lit1-tk-luc reporter, luminescence; 0% DMSO, 100% Δ7-dafachronic acid; activation, % at 6.8 µM; 370,000 tested, 1.4% active;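 active = activation above the mean of all tested compounds plus 3 SD, cut at about 5.5% in these data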;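 note: 100% = response to 3 µM Δ7-dafachronic acid high control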
DAX1 inh-1: inhibitors of human orphan nuclear receptor DAX1 (NR0B1) | P51843 | HEK293 Gal4-DAX1 luciferase reporter, luminescence | inhibition, % at 6.75 µM | 340,000 tested, 0.99% active;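 active = inhibition above the mean over all tested compounds plus 3 SD, cut at about 4.2% in these data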;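 note: 0% = DAX1-transfected cells with DMSO and 100% = empty-vector control cells with DMSO; inhibition shows as a rise in luminescence from relieved DAX1 repression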
Target sequence (P51843 207-470 limits assumed): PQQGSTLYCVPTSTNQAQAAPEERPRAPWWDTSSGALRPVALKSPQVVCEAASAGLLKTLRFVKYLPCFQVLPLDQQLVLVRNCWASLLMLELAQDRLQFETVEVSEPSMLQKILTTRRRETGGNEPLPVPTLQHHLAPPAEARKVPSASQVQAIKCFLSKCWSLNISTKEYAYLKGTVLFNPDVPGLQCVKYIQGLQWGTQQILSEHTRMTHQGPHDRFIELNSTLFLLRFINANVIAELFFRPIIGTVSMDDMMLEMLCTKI
ssDAF-12 act: activators of S. stercoralis DAF-12 nuclear receptor; HEK293 ssDAF-12/GRIP1 lit1-tk-luc reporter, luminescence; % of 3 µM dafachronic acid response; activation, % at 6.8 µM; 370,000 tested, 1% active; AID 652126;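 active = activation above the mean over all tested compounds plus 3 SD, cut at about 0.9% in these data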;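 note: 0% = DMSO-only wells and 100% = 3 µM delta7-dafachronic acid wells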
DAX1 inh-2: DAX1 (NR0B1) inhibition, primary screen; HEK293T StAR-luciferase reporter, SF-1/DAX-1 repression relief; inhibition, % at 6.8 µM; 370,000 tested, 1.1% active; AID 652010;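 active = inhibition above the mean over all tested compounds plus 3 SD, cut at about 3.6% in these data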;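 note: 0% = DAX-1 cells with DMSO and 100% = cells lacking DAX-1 with DMSO; higher inhibition means more luminescence from relief of DAX-1 repression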
hgDAF12 agonist: activates the H. glycines DAF-12 receptor ligand-binding domain; HEK293 GAL4-hgDAF12 UAS-luciferase reporter, agonist luminescence; normalized to butyrate control; 370,000 tested, 1.8% active; activation, % at 6.8 µM;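 active = activation above a cutoff set at the mean of all screened compounds plus 3 SD, cut at about 10% in these data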;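 note: 0% = DMSO wells and 100% = sodium butyrate wells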
SMARCA2 activ: increases SMARCA2 function in MMTV reporter cells; MG213 cells, MMTV-luciferase reporter, dexamethasone, overnight; activation, % at 9.1 µM; 370,000 tested, 1% active; AID 652017; in the data active = activation above about 7.8%;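 note: 0% = vehicle wells and 100% = reference activator wells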
Starred values were filed as active, the others as inactive. Most compounds without a hit are left out; they make up all but 4.8% or so of the library.

Results for O=C(CN1CCN(Cc2ccccc2)CC1)Nc1nc2ccccc2s1 ?
hcDAF-12 act: 1.1; DAX1 inh-1: 0.1; ssDAF-12 act: -0.8; DAX1 inh-2: -0.4; hgDAF12 agonist: 2.1; SMARCA2 activ: 0.0

What do the screens show for `CC1CCC2(CC1)NC(=O)N(CC(=O)NCc1ccc3c(c1)OCO3)C2=O` (stereo not given)?
hcDAF-12 act: -0.9; DAX1 inh-1: -1.6; ssDAF-12 act: -0.8; DAX1 inh-2: -0.2; hgDAF12 agonist: -1.3; SMARCA2 activ: 0.1

What do the screens show for `O=C(NN=C1CCCC1)c1ccccc1O`?
hcDAF-12 act: 0.0; DAX1 inh-1: 2.8; ssDAF-12 act: -0.4; DAX1 inh-2: 0.2; hgDAF12 agonist: 10.6*; SMARCA2 activ: 2.2

Results for O=C(NC1C2CC3CC(C2)CC1C3)C1CCCCC1 (stereo not given) ?
hcDAF-12 act: -0.6; DAX1 inh-1: 1.1; ssDAF-12 act: -0.4; DAX1 inh-2: -0.4; hgDAF12 agonist: -2.4; SMARCA2 activ: -4.0

What do the screens show for `CCN1CCN(c2ccc(S(=O)(=O)N3CCOCC3)cc2NC(=O)c2cc(F)c(F)c(F)c2F)CC1`?
hcDAF-12 act: -1.1; DAX1 inh-1: -0.6; ssDAF-12 act: -0.7; DAX1 inh-2: 0.4; hgDAF12 agonist: -0.9; SMARCA2 activ: 0.5

How did N#CC1=C(N)Oc2cc(O)c(C=Nc3ccccc3)cc2C1c1ccccc1 (stereo not given) do in these assays?
hcDAF-12 act: -0.7; DAX1 inh-1: -1.5; ssDAF-12 act: -1.7; DAX1 inh-2: -0.3; hgDAF12 agonist: -5.0; SMARCA2 activ: -0.7

Results for O=C(Nc1ccccc1F)c1ccc(OCc2ccccc2)cc1 ?
hcDAF-12 act: 5.5; DAX1 inh-1: 1.4; ssDAF-12 act: -0.2; DAX1 inh-2: 1.6; hgDAF12 agonist: 10.7*; SMARCA2 activ: 1.5

How did O=C(c1cc(-c2ccc(F)cc2)on1)N1CCCCCC1 do in these assays?
hcDAF-12 act: 2.4; DAX1 inh-1: 2.9; ssDAF-12 act: -0.4; DAX1 inh-2: 1.5; hgDAF12 agonist: 12.3*; SMARCA2 activ: 2.7

Results for CCOC(=O)c1c(C)nc2c(C)cccn12 ?
hcDAF-12 act: -0.9; DAX1 inh-1: 0.3; ssDAF-12 act: -0.8; DAX1 inh-2: 0.6; hgDAF12 agonist: -1.5; SMARCA2 activ: -0.8

Results for Clc1ccc(OCc2nc(-c3ccncc3)no2)c(Cl)c1 ?
hcDAF-12 act: 6.1*; DAX1 inh-1: 2.5; ssDAF-12 act: 0.6; DAX1 inh-2: 3.2; hgDAF12 agonist: 11.8*; SMARCA2 activ: -1.0

What do the screens show for `CNC(=S)Nc1cccc(C(C)=O)c1`?
hcDAF-12 act: 0.2; DAX1 inh-1: 2.0; ssDAF-12 act: -1.6; DAX1 inh-2: -0.5; hgDAF12 agonist: 0.4; SMARCA2 activ: -3.6

How did CC1CCCN(C(C(=O)Nc2ccc3c(c2)OCCO3)c2ccccc2)C1 (stereo not given) do in these assays?
hcDAF-12 act: -1.4; DAX1 inh-1: -0.2; ssDAF-12 act: -1.1; DAX1 inh-2: 0.4; hgDAF12 agonist: -2.0; SMARCA2 activ: -2.5

Results for Cn1c(=O)[nH]c(=O)c2c1nc(N1CCNCC1)n2Cc1ccccc1 ?
hcDAF-12 act: -2.1; DAX1 inh-1: -1.0; ssDAF-12 act: -1.3; DAX1 inh-2: -0.1; hgDAF12 agonist: -3.0; SMARCA2 activ: 1.2

Results for Cc1ccc(S(=O)(=O)Nc2ccc(-c3cn4ccc(C)cc4n3)cc2)cc1 ?
hcDAF-12 act: -0.9; DAX1 inh-1: 0.1; ssDAF-12 act: -1.5; DAX1 inh-2: 0.4; hgDAF12 agonist: 3.9; SMARCA2 activ: 0.2

What do the screens show for `CC(C)(C)NC(=O)CSc1nnc(-c2ccccn2)n1-c1ccccc1`?
hcDAF-12 act: -1.5; DAX1 inh-1: 4.4*; ssDAF-12 act: -1.0; DAX1 inh-2: -0.2; hgDAF12 agonist: -2.2; SMARCA2 activ: 0.9

How did N#Cc1ccc(Cl)cc1NC(=O)CN1C(=O)C(=O)N(CCC2=CCCCC2)C1=O do in these assays?
hcDAF-12 act: 4.3; DAX1 inh-1: -0.3; ssDAF-12 act: 1.2*; DAX1 inh-2: -0.2; hgDAF12 agonist: 2.0; SMARCA2 activ: 0.3

Results for CCc1ccc(OCC(=O)O/N=C(\N)c2ccccn2)cc1 ?
hcDAF-12 act: 3.1; ssDAF-12 act: -0.7; DAX1 inh-2: 3.5; hgDAF12 agonist: 11.4*; SMARCA2 activ: -3.3

Results for C/C(=C\COc1ccc2ccc(=O)oc2c1)CC[C@@H](O)C(C)(C)O ?
hcDAF-12 act: 0.8; DAX1 inh-1: 3.3; ssDAF-12 act: -1.0; DAX1 inh-2: -0.2; hgDAF12 agonist: 5.5; SMARCA2 activ: 1.5

How did O=c1oc(-c2cc3ccccc3o2)nc2sc3c(c12)CCCC3 do in these assays?
hcDAF-12 act: 1.1; DAX1 inh-1: 0.8; ssDAF-12 act: 4.2*; DAX1 inh-2: 0.3; hgDAF12 agonist: -0.1; SMARCA2 activ: 0.9

What do the screens show for `COc1ccc(-n2c(=O)cc(N3CCc4ccccc43)[nH]c2=O)cc1`?
hcDAF-12 act: 2.4; DAX1 inh-1: -0.2; ssDAF-12 act: -0.9; DAX1 inh-2: 0.3; hgDAF12 agonist: 0.2; SMARCA2 activ: -3.3

What do the screens show for `CC(C)n1cc(/C=C2\NC(=O)N(c3cccc(Cl)c3)C2=O)c2ccccc21`?
hcDAF-12 act: 1.9; DAX1 inh-1: 0.8; ssDAF-12 act: 0.5; DAX1 inh-2: 0.5; hgDAF12 agonist: 0.6; SMARCA2 activ: 0.2

How did Cc1occc1C(=O)N/N=C/c1ccc(OCc2ccccc2)cc1 do in these assays?
hcDAF-12 act: 3.9; DAX1 inh-1: 2.8; ssDAF-12 act: -0.7; DAX1 inh-2: 1.0; hgDAF12 agonist: 7.8; SMARCA2 activ: 3.0

What do the screens show for `O=C(Nc1ccsn1)c1ccc(Cl)cc1Cl`?
hcDAF-12 act: 0.5; DAX1 inh-1: 4.5*; ssDAF-12 act: -0.8; DAX1 inh-2: -0.1; hgDAF12 agonist: 11.6*; SMARCA2 activ: 4.9

What do the screens show for `COc1cccc(CNCCNC(=O)c2ccco2)c1OC`?
hcDAF-12 act: -1.3; DAX1 inh-1: -2.1; ssDAF-12 act: -1.4; DAX1 inh-2: -0.4; hgDAF12 agonist: -3.6; SMARCA2 activ: 1.2

Results for COc1ccc(-c2nc(SC)n(C(=O)c3ccco3)n2)cc1 ?
hcDAF-12 act: 2.7; DAX1 inh-1: 4.2*; ssDAF-12 act: -0.8; DAX1 inh-2: 1.3; hgDAF12 agonist: 5.7; SMARCA2 activ: -1.0

How did FC(F)(F)c1ccccc1Cc1c(-c2ccco2)nc2ccc(Cl)cn12 do in these assays?
hcDAF-12 act: 1.4; ssDAF-12 act: -1.6; DAX1 inh-2: -1.6; hgDAF12 agonist: -4.3; SMARCA2 activ: 1.2

Results for CCOc1cc(C(=S)N2CCOCC2)ccc1OS(=O)(=O)c1ccc(C)cc1 ?
hcDAF-12 act: -2.8; DAX1 inh-1: -2.0; ssDAF-12 act: -0.5; DAX1 inh-2: -0.6; hgDAF12 agonist: -0.8; SMARCA2 activ: -4.3

Results for Cc1cc(C)n2nc(SCc3nc4ccccc4[nH]3)nc2n1 ?
hcDAF-12 act: -1.7; DAX1 inh-1: 4.5*; ssDAF-12 act: -1.4; DAX1 inh-2: 0.0; hgDAF12 agonist: -1.3; SMARCA2 activ: -1.8
